Measured values from ChEMBL document CHEMBL2218924, “A broad activity screen in support of a chemogenomic map for kinase signalling research and drug discovery” (Biochem J, 2013).

Legend:
[1] = molecular target: T1, Ephrin type-B receptor 1 (Homo sapiens) (UniProt P54762); conditions: at 10 µM
T1 sequence (whole entry): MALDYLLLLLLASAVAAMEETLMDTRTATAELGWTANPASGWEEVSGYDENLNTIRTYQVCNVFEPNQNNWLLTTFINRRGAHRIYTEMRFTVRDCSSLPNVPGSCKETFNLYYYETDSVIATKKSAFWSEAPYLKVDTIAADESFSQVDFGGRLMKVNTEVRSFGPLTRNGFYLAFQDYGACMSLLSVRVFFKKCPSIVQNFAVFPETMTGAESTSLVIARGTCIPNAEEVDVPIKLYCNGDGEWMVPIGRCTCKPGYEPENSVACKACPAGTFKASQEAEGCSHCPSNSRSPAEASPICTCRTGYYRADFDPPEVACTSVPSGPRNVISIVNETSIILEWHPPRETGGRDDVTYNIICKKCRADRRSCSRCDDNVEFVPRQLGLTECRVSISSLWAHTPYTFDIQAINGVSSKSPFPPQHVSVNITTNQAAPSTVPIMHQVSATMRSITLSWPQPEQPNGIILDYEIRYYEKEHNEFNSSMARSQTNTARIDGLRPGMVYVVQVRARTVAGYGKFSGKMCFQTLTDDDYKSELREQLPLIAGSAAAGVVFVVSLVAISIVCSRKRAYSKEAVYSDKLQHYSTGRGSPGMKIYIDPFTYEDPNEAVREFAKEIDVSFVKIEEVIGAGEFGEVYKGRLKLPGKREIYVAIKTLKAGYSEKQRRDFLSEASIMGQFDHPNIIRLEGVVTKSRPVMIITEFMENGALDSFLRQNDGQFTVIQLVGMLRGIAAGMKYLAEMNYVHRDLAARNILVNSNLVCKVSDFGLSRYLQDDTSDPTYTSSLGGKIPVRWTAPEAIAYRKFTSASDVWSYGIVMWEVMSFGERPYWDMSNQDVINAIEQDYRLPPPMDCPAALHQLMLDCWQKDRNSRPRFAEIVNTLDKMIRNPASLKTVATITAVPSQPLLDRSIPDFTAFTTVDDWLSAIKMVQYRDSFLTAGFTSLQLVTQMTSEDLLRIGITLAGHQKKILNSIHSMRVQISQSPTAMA

[2] = molecular target: T2, Ephrin type-B receptor 2 (Homo sapiens) (UniProt P29323); conditions: at 1 µM
T2 sequence (whole entry): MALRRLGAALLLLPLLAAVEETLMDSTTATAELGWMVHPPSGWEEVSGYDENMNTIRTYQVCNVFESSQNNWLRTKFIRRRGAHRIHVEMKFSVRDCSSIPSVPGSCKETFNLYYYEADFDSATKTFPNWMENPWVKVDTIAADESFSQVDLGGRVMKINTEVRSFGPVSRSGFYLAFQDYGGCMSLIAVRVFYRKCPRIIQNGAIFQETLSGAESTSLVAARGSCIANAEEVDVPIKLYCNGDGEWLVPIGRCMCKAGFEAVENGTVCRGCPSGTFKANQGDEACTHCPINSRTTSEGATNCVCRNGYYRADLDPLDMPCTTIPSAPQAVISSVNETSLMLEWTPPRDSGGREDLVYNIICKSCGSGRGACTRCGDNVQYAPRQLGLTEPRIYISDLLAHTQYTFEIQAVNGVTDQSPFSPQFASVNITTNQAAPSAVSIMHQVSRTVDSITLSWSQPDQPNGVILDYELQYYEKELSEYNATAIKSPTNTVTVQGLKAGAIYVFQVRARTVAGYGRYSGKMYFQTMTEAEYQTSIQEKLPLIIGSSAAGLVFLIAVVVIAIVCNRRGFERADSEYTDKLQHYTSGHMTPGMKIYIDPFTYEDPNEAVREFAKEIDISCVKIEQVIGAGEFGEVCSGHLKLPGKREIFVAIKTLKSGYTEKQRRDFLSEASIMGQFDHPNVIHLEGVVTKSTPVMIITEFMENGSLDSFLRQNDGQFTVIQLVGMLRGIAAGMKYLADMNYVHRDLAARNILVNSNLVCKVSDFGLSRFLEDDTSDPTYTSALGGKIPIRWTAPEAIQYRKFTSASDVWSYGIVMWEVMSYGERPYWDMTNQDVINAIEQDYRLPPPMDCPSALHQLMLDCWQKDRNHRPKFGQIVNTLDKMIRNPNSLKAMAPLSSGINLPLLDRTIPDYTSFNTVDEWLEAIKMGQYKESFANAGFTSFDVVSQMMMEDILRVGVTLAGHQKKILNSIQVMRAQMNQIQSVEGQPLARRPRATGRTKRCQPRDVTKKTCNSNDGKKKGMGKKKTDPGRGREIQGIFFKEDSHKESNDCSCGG

[3] = molecular target: T2, Ephrin type-B receptor 2 (Homo sapiens); conditions: at 10 µM
[4] = molecular target: T3, Ephrin type-B receptor 3 (Homo sapiens) (UniProt P54753); conditions: at 1 µM
T3 sequence (whole entry): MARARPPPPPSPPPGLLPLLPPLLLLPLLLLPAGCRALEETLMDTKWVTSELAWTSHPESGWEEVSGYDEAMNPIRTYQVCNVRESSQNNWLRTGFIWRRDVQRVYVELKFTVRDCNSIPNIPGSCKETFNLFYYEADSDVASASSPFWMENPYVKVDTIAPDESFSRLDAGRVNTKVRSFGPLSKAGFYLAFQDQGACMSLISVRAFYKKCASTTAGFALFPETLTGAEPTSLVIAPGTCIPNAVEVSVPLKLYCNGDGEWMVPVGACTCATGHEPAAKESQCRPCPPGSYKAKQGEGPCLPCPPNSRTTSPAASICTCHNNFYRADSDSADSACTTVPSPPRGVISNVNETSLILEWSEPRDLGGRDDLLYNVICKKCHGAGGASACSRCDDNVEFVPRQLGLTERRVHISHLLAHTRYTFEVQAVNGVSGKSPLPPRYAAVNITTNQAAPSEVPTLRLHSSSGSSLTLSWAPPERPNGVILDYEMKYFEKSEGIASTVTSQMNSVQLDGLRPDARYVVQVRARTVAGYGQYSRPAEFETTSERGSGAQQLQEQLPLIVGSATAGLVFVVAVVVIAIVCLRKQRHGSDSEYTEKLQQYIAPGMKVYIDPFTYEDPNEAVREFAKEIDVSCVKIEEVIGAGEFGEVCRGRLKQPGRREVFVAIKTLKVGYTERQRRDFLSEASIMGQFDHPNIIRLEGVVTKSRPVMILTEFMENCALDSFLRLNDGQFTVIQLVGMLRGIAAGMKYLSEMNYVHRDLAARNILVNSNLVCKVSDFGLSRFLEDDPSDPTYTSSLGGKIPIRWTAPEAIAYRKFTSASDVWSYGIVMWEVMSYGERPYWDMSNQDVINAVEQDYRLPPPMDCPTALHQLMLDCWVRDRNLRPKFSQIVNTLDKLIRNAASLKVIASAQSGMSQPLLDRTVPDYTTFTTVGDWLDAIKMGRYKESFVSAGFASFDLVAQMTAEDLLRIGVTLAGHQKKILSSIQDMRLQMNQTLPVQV

[5] = molecular target: T3, Ephrin type-B receptor 3 (Homo sapiens); conditions: at 10 µM
[6] = molecular target: T4, Ephrin type-B receptor 4 (Homo sapiens) (UniProt P54760); conditions: at 1 µM
T4 sequence (whole entry): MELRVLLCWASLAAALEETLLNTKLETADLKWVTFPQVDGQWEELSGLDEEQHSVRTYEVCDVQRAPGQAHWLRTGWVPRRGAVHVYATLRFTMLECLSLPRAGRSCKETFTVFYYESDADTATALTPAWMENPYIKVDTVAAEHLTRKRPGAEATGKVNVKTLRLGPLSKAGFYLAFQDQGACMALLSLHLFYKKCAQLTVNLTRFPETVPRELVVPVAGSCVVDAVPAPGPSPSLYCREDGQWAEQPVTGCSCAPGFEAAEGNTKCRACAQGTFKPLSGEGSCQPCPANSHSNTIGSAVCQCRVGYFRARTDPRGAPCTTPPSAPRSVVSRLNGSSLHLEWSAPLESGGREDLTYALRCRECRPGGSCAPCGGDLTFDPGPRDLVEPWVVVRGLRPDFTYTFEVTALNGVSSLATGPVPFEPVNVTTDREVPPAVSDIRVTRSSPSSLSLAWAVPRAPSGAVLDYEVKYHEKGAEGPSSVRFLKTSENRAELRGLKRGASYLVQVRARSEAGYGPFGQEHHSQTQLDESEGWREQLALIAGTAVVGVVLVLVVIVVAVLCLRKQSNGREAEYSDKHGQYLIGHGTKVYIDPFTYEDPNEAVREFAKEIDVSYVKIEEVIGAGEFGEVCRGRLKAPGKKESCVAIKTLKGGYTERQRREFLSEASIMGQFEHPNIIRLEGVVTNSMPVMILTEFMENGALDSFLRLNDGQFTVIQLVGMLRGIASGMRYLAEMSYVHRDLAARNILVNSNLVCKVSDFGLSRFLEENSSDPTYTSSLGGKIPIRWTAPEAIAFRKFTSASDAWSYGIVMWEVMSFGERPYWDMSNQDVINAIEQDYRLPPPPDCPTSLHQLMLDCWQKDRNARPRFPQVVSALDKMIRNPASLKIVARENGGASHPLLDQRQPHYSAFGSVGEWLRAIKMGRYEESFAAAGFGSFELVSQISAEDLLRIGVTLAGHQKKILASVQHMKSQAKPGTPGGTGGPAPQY

[7] = molecular target: T4, Ephrin type-B receptor 4 (Homo sapiens); conditions: at 10 µM
[8] = molecular target: Receptor tyrosine-protein kinase erbB-4 (Homo sapiens) (UniProt Q15303); conditions: at 1 µM
[9] = molecular target: Receptor tyrosine-protein kinase erbB-4 (Homo sapiens) (UniProt Q15303); conditions: at 10 µM
[10] = molecular target: Focal adhesion kinase 1 (Homo sapiens) (UniProt Q05397); conditions: at 1 µM
Sequence of Focal adhesion kinase 1 (Homo sapiens) (Q05397 2-1052 limits assumed): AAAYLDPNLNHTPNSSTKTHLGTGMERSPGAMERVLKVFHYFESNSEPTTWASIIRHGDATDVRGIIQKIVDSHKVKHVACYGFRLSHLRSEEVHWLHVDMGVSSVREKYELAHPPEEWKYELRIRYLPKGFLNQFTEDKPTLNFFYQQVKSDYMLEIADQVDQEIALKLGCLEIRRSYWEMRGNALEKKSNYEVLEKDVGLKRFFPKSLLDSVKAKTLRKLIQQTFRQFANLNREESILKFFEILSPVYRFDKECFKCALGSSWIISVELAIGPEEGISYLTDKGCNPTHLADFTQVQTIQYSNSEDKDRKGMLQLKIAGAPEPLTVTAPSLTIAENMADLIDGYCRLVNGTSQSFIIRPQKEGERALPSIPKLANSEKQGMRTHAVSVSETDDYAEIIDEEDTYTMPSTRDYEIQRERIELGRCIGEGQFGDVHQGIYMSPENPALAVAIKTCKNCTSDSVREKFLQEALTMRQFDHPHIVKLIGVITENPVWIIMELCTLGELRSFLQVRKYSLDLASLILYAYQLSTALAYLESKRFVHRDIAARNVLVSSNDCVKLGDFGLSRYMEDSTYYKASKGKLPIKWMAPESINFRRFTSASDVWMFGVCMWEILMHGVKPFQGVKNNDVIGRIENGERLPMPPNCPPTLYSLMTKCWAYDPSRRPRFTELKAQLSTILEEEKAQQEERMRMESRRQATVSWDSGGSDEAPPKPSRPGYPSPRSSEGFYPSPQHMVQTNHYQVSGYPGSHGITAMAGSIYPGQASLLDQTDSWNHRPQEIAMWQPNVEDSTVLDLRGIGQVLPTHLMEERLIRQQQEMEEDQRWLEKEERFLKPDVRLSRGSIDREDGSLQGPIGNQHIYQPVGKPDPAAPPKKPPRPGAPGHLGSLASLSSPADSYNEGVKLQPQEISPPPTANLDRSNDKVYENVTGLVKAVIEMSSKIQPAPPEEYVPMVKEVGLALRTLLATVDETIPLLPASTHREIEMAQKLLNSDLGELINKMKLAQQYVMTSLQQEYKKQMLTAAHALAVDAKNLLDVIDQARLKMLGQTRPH

[11] = molecular target: Focal adhesion kinase 1 (Homo sapiens) (UniProt Q05397); conditions: at 10 µM
[12] = molecular target: Fibroblast growth factor receptor 1 (Homo sapiens) (UniProt P11362); conditions: at 1 µM
Sequence of Fibroblast growth factor receptor 1 (Homo sapiens) (P11362 22-822 limits assumed): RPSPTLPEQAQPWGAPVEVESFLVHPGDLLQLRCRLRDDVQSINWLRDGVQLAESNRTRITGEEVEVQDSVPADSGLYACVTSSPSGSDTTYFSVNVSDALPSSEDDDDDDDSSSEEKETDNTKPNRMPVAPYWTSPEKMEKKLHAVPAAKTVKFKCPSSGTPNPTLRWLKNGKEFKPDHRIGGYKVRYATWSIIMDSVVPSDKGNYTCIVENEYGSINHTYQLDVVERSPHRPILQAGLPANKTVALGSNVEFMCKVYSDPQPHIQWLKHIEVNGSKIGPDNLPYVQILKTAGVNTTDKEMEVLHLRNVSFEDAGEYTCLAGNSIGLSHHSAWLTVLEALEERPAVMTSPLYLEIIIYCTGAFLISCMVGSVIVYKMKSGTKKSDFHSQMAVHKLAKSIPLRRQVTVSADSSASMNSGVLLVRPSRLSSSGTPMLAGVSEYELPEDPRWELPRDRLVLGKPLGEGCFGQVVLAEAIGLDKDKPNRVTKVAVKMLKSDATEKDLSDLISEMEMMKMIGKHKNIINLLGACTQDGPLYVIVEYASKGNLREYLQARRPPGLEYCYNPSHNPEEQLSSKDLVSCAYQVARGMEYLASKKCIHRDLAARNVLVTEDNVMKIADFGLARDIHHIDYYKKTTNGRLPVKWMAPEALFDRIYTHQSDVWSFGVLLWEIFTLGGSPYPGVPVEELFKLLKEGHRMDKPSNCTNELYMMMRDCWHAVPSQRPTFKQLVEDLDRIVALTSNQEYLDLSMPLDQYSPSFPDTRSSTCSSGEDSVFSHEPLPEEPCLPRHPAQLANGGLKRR

[13] = molecular target: Fibroblast growth factor receptor 1 (Homo sapiens) (UniProt P11362); conditions: at 10 µM
[14] = molecular target: Fibroblast growth factor receptor 2 (Homo sapiens) (UniProt P21802); conditions: at 1 µM
Sequence of Fibroblast growth factor receptor 2 (Homo sapiens) (P21802 22-821 limits assumed): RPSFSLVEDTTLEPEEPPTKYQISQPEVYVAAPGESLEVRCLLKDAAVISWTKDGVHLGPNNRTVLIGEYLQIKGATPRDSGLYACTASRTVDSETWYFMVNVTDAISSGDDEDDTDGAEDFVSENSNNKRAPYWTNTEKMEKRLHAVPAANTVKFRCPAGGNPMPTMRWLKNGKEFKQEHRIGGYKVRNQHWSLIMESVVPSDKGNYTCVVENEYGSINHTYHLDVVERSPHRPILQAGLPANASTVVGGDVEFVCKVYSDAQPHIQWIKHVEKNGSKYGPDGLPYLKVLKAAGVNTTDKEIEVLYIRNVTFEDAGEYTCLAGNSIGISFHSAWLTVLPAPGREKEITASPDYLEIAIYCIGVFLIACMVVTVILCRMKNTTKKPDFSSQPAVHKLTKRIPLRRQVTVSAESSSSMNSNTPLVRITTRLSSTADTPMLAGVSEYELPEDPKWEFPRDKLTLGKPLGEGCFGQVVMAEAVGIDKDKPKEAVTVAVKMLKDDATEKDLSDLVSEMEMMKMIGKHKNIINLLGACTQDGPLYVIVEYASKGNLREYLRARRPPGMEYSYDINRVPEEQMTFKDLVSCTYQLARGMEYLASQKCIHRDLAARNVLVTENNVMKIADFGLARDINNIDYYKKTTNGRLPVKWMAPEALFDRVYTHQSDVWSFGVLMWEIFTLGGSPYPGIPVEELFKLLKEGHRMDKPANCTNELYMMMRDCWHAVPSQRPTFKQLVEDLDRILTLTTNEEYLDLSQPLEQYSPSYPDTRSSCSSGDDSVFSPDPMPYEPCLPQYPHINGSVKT

[15] = molecular target: Fibroblast growth factor receptor 2 (Homo sapiens) (UniProt P21802); conditions: at 10 µM
[16] = molecular target: Fibroblast growth factor receptor 3 (Homo sapiens) (UniProt P22607); conditions: at 1 µM
Sequence of Fibroblast growth factor receptor 3 (Homo sapiens) (P22607 23-806 limits assumed): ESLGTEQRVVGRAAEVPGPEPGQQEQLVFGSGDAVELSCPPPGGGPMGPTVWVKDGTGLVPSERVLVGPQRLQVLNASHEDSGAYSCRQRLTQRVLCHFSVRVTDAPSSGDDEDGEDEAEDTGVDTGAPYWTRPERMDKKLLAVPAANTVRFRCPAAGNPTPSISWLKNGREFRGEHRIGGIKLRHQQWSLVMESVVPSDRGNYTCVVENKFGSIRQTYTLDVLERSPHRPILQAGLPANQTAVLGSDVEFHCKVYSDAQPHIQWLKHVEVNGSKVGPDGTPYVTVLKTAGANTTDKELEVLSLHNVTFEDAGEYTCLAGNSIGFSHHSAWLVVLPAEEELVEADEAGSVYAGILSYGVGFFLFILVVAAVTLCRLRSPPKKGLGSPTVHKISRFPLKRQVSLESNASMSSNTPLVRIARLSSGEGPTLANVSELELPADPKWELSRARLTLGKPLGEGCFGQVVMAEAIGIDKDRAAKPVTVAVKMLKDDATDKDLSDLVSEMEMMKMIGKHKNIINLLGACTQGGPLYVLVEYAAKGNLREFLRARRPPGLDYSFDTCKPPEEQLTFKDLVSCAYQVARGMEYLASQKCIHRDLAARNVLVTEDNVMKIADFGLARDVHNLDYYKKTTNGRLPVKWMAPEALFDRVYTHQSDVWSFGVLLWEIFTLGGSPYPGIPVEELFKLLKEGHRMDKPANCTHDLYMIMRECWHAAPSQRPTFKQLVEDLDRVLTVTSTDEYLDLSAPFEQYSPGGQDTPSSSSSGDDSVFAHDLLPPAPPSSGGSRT

[17] = molecular target: Fibroblast growth factor receptor 3 (Homo sapiens) (UniProt P22607); conditions: at 10 µM
[18] = molecular target: Fibroblast growth factor receptor 4 (Homo sapiens) (UniProt P22455); conditions: at 1 µM
Sequence of Fibroblast growth factor receptor 4 (Homo sapiens) (P22455 22-802 limits assumed): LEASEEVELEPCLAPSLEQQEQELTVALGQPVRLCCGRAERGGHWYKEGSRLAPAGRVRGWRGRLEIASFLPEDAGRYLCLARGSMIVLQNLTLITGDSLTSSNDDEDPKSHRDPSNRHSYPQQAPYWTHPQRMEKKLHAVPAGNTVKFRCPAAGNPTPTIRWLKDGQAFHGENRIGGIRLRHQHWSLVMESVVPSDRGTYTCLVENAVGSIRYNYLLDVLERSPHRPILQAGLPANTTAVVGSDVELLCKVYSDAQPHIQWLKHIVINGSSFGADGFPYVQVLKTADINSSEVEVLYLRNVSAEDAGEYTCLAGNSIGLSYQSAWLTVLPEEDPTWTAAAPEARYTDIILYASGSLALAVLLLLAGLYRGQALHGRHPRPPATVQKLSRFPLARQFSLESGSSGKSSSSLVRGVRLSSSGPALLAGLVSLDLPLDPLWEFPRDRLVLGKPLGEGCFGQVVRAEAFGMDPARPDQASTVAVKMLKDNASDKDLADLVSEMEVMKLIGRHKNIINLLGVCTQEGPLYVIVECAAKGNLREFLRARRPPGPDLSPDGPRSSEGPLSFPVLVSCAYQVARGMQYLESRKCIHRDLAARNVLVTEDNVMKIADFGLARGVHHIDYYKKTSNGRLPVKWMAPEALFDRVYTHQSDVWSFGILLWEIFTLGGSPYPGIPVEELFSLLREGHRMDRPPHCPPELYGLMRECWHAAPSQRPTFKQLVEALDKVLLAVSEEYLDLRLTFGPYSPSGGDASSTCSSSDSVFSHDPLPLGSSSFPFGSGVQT

[19] = molecular target: Fibroblast growth factor receptor 4 (Homo sapiens) (UniProt P22455); conditions: at 10 µM
[20] = molecular target: Tyrosine-protein kinase Fer (Homo sapiens) (UniProt P16591); conditions: at 1 µM
Sequence of Tyrosine-protein kinase Fer (Homo sapiens) (P16591 whole entry, looked up): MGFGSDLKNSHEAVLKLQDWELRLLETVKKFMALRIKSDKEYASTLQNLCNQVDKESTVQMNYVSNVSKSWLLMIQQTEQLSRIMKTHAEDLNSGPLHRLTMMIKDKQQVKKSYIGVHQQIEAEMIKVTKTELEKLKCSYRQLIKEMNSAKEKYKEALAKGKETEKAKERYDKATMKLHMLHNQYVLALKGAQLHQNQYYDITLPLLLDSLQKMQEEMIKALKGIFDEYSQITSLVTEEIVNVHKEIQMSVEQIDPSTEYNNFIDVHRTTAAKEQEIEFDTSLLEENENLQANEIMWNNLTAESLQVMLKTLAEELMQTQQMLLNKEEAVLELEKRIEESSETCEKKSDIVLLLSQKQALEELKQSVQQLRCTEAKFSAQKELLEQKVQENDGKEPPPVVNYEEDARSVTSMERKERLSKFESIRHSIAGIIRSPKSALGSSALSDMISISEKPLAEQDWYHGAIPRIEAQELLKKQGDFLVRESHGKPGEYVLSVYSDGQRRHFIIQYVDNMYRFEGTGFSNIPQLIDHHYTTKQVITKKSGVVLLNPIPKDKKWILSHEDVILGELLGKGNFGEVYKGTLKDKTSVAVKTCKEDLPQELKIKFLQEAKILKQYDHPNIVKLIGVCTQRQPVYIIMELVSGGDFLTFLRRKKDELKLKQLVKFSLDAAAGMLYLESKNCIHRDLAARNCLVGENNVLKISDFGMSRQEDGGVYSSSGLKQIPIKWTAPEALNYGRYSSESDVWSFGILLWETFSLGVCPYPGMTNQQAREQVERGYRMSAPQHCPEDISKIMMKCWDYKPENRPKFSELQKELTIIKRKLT

Row | SMILES | residual activity [1] [%] | residual activity [2] [%] | residual activity [3] [%] | residual activity [4] | residual activity [5] [%] | residual activity [6] [%] | residual activity [7] [%] | residual activity [8] [%] | residual activity [9] [%] | residual activity [10] [%] | residual activity [11] [%] | residual activity [12] [%] | residual activity [13] [%] | residual activity [14] [%] | residual activity [15] [%] | residual activity [16] [%] | residual activity [17] [%] | residual activity [18] [%] | residual activity [19] [%] | residual activity [20] [%]
1 | Nc1cccc(-c2cc3c(Oc4cccc(O)c4)ncnc3[nH]2)c1 | -1 | 4 | -1 | 105% (inactive) | 90 | 2 | -3 | 71 | 19 | 87 | 42 | 2 | 0 | 21 | 2 | 53 | 9 | 72 | 22 | 58
2 | O=Nc1c(-c2c(O)[nH]c3ccccc23)[nH]c2ccccc12 | 13 | 91 | 13 | 105% (inactive) | 103 | 67 | 13 | 107 | 99 | 39 | 2 | 3 | -1 | 22 | 2 | 20 | 2 | 100 | 45 | 70
3 | Cn1cnc2cc3c(Nc4cccc(Br)c4)ncnc3cc21 | 42 | 77 | 5 | 110% (inactive) | 123 | 31 | 4 | 72 | 75 | 82 | 93 | 74 | 43 | 92 | 89 | 102 | 97 | 127 | 96 | 115
